# Key:
# Experiment in all cases: DAPPL (digital affinity profiling via proximity ligation, sequencing); 10 mM Tris-HCl pH 7.5, 50 mM NaCl, 1 mM DTT, 4% glycerol, room temperature, 30 min; GST-TFs on glutathione beads, 16-mer random dsDNA library, 0.1% formaldehyde crosslink after washing; high values mean tight binding
# FLI1 = target: T1, FLI1 (Homo sapiens, UniProt Q01543 1-452); conditions: protein: recombinant; tags: N-terminal GST; dsDNA, one strand shown
# T1 sequence: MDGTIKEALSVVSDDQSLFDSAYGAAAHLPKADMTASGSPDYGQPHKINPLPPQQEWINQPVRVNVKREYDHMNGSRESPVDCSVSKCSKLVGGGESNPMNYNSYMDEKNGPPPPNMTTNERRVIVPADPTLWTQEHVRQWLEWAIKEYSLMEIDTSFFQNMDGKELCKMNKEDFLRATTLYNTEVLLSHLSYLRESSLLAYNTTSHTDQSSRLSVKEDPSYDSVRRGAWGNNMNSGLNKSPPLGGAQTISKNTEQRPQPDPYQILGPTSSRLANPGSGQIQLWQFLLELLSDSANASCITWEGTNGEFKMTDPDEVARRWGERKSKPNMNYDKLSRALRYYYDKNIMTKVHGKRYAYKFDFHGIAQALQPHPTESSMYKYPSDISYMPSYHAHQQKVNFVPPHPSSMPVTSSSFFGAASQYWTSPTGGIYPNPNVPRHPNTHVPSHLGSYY
# Procedure, shortened: (§1)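 Beads coated with glutathione captured GST-fused human transcription factors that had been expressed in yeast, and the factors were then given DNA barcodes and pooled with a tag-only sample. The pools were incubated with 200 nmole of a random double-stranded 16-mer DNA library in Tris/NaCl/DTT/glycerol buffer for 30 min at room temperature, washed, crosslinked with 0.1% formaldehyde and proximity-ligated with BsaI/T4 ligase at 37 °C for 1 h. PCR amplification and Illumina NextSeq500 sequencing came last. Binding signal is each hexamer's read frequency for a factor divided by its frequency for the tag-only sample.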
# ELK1 = target: T2, ELK1 (Homo sapiens, UniProt P19419 1-428); conditions: protein: recombinant; tags: N-terminal GST; dsDNA, one strand shown
# T2 sequence: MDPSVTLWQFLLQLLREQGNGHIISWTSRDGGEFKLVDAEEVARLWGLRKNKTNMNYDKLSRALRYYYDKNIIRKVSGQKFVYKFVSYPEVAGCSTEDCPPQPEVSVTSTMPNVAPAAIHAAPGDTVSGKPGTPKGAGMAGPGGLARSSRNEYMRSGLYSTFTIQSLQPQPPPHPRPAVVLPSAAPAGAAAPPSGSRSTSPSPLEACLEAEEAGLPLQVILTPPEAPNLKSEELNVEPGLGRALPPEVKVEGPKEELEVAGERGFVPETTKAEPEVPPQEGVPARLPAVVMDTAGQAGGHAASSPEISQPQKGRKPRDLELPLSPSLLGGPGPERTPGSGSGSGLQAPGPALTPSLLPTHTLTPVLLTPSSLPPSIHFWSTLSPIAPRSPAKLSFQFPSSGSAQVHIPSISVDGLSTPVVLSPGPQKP
# Procedure, shortened: as §1
# GABPA = target: T3, GABPA (Homo sapiens, UniProt Q06546 1-454); conditions: protein: recombinant; tags: N-terminal GST; dsDNA, one strand shown
# T3 sequence: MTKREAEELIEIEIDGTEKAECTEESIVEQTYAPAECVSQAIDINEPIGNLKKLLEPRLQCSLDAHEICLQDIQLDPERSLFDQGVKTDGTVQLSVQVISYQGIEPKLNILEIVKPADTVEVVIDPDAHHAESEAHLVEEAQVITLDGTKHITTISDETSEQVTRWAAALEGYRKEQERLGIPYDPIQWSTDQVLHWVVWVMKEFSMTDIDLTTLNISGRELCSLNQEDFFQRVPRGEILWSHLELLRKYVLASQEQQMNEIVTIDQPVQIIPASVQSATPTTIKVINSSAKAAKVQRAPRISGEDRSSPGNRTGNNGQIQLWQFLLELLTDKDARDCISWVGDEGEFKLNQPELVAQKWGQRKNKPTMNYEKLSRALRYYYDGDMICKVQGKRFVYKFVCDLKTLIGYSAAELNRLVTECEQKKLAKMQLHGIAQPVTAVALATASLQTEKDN
# Procedure, shortened: as §1
# ERG = target: T4, ERG (Homo sapiens, UniProt P11308 1-479); conditions: protein: recombinant; tags: N-terminal GST; dsDNA, one strand shown
# T4 sequence: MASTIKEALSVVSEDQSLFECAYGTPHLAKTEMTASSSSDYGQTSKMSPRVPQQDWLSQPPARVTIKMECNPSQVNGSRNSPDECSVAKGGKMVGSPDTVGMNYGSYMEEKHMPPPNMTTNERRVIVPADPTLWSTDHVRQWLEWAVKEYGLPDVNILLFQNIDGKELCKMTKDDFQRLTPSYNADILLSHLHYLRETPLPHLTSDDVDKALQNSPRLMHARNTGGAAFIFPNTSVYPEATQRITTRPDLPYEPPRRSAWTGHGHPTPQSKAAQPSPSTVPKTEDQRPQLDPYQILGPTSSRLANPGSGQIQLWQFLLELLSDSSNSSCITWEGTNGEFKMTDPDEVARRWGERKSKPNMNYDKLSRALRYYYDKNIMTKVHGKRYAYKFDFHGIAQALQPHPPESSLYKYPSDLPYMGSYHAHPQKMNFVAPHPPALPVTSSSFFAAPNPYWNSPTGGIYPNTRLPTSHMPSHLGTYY
# Procedure, shortened: as §1
# ELF1 = ELF1 (Homo sapiens, UniProt P32519 1-619); conditions: protein: recombinant; tags: N-terminal GST; dsDNA, one strand shown
# Procedure, shortened: as §1
# EHF = target: T5, EHF (Homo sapiens, UniProt Q9NZC4 1-300); conditions: protein: recombinant; tags: N-terminal GST; dsDNA, one strand shown
# T5 sequence: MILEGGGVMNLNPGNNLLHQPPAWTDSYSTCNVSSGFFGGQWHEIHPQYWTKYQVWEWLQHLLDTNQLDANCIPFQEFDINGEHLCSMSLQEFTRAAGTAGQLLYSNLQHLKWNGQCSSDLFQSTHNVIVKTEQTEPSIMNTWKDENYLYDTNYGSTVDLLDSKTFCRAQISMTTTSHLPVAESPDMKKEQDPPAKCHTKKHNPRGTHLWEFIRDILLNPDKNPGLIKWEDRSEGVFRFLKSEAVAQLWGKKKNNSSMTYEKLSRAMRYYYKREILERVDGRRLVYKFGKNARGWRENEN
# Procedure, shortened: as §1
# SPI1 = SPI1 (Homo sapiens, UniProt P17947 1-270); conditions: protein: recombinant; tags: N-terminal GST; dsDNA, one strand shown
# Procedure, shortened: as §1
# SPIB = SPIB (Homo sapiens, UniProt Q01892 1-262); conditions: protein: recombinant; tags: N-terminal GST; dsDNA, one strand shown
# Procedure, shortened: as §1
# ELK3 = target: T6, ELK3 (Homo sapiens, UniProt P41970 1-407); conditions: protein: recombinant; tags: N-terminal GST; dsDNA, one strand shown
# T6 sequence: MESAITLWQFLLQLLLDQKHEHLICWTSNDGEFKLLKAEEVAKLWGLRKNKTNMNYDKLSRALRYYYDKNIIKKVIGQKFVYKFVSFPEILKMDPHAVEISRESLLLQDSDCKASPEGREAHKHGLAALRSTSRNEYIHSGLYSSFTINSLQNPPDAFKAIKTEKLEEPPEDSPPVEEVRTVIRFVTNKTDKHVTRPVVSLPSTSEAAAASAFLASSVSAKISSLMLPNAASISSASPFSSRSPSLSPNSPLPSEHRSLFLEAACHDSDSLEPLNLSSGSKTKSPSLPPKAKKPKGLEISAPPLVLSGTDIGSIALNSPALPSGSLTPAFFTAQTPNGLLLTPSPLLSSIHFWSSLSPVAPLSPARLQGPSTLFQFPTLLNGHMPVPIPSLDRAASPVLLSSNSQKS
# Procedure, shortened: as §1
# FEV = target: T7, FEV (Homo sapiens, UniProt Q99581 1-238); conditions: protein: recombinant; tags: N-terminal GST; dsDNA, one strand shown
# T7 sequence: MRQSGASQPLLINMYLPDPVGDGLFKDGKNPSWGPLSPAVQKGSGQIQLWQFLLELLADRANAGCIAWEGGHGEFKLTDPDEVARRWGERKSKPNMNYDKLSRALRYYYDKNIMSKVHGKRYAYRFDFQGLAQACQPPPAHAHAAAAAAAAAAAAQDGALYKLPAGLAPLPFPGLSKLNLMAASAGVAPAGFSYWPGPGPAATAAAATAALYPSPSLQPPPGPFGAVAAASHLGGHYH
# Procedure, shortened: as §1
# ETV5 = ETV5 (Homo sapiens, UniProt P41161 1-510); conditions: protein: recombinant; tags: N-terminal GST; dsDNA, one strand shown
# Procedure, shortened: as §1
# HSF1 = HSF1 (Homo sapiens, UniProt Q00613 1-529); conditions: protein: recombinant; tags: N-terminal GST; chain copies: 3; dsDNA, one strand shown
# Procedure, shortened: as §1
# SPIC = target: T8, SPIC (Homo sapiens, UniProt Q8N5J4 1-248); conditions: protein: recombinant; tags: N-terminal GST; dsDNA, one strand shown
# T8 sequence: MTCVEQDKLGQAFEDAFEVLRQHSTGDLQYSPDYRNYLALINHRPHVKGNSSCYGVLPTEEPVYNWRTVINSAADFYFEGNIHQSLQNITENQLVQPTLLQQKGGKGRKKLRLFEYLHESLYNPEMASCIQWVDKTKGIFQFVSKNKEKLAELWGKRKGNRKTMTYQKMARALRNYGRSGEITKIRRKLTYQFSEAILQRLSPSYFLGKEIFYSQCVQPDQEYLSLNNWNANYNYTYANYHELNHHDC
# Procedure, shortened: as §1
# ELF4 = ELF4 (Homo sapiens, UniProt Q99607 1-663); conditions: protein: recombinant; tags: N-terminal GST; dsDNA, one strand shown
# Procedure, shortened: as §1
# ELK4 = target: T9, ELK4 (Homo sapiens, UniProt P28324-2 1-405); conditions: protein: recombinant; tags: N-terminal GST; dsDNA, one strand shown
# T9 sequence: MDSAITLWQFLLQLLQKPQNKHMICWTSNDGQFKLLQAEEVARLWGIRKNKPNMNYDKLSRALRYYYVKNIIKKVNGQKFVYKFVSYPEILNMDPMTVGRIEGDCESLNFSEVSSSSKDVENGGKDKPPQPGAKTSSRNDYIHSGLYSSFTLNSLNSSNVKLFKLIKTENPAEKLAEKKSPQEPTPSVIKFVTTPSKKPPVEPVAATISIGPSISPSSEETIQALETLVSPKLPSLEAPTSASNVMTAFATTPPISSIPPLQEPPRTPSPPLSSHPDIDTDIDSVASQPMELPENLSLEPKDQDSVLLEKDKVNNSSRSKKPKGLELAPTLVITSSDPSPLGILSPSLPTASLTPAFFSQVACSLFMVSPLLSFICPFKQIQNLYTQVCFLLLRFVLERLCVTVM
# Procedure, shortened: as §1
# ETV2 = target: T10, ETV2 (Homo sapiens, UniProt O00321 1-342); conditions: protein: recombinant; tags: N-terminal GST; dsDNA, one strand shown
# T10 sequence: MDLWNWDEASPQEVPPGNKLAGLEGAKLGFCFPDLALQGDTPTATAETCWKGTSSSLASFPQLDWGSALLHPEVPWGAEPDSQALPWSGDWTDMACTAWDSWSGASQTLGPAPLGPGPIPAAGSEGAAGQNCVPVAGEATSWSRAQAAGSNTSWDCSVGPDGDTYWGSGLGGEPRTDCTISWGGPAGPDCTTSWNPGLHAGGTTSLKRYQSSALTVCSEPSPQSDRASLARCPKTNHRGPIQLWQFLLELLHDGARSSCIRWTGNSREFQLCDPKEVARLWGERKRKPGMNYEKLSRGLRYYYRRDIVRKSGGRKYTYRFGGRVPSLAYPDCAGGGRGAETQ
# Procedure, shortened: as §1
# ELF3 = target: T11, ELF3 (Homo sapiens, UniProt P78545 1-371); conditions: protein: recombinant; tags: N-terminal GST; dsDNA, one strand shown
# T11 sequence: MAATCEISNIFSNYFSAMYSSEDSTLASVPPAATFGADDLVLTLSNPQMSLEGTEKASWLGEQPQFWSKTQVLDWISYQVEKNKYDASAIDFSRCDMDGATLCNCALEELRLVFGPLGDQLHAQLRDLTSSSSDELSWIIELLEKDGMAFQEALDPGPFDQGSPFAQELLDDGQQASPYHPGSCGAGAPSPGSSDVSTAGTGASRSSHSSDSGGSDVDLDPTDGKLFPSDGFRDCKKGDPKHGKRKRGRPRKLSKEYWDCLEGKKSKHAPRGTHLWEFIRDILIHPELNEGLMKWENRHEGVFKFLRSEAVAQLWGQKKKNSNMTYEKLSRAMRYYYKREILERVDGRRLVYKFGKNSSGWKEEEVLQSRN
# Procedure, shortened: as §1
# CRX = CRX (Homo sapiens, UniProt O43186 1-299); conditions: protein: recombinant; tags: N-terminal GST; dsDNA, one strand shown
# Procedure, shortened: as §1
# ETV1 = ETV1 (Homo sapiens, UniProt P50549 1-477); conditions: protein: recombinant; tags: N-terminal GST; dsDNA, one strand shown
# Procedure, shortened: as §1
# Chain of ELF4 (Q99607 whole entry): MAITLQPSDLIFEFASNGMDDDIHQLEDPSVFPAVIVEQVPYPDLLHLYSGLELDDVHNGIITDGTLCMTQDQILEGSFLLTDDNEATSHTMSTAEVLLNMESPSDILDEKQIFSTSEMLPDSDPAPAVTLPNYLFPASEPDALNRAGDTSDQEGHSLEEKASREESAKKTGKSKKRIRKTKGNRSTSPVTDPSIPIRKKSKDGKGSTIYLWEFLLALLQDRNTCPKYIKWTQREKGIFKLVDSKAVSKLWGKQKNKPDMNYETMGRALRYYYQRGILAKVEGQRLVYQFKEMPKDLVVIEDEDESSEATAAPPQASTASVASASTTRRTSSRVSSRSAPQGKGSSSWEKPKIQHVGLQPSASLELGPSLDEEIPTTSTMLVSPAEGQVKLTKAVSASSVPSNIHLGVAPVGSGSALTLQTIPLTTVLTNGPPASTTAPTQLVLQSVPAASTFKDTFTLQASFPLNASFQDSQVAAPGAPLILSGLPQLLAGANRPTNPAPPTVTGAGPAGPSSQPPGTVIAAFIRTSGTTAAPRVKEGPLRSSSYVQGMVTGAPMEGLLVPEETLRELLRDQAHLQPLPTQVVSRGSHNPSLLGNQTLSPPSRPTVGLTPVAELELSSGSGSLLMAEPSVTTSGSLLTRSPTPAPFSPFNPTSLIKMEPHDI
# Chain of ELF1 (P32519 whole entry): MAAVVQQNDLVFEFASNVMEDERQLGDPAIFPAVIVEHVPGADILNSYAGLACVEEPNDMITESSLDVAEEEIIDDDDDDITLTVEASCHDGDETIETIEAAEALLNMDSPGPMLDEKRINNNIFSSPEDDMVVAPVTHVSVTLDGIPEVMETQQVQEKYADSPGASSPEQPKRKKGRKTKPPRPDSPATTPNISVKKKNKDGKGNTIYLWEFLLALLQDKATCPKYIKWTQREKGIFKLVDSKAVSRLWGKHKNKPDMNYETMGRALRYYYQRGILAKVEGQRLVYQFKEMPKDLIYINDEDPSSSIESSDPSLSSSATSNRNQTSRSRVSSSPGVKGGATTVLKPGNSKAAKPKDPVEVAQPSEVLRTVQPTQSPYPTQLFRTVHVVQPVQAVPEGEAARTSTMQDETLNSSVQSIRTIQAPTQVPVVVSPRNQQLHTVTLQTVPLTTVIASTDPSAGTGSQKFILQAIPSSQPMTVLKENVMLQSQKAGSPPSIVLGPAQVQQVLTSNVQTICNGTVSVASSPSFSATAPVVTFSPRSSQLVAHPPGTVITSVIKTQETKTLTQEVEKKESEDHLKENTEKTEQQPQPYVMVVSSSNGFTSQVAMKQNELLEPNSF
# Chain of ETV5 (P41161 whole entry): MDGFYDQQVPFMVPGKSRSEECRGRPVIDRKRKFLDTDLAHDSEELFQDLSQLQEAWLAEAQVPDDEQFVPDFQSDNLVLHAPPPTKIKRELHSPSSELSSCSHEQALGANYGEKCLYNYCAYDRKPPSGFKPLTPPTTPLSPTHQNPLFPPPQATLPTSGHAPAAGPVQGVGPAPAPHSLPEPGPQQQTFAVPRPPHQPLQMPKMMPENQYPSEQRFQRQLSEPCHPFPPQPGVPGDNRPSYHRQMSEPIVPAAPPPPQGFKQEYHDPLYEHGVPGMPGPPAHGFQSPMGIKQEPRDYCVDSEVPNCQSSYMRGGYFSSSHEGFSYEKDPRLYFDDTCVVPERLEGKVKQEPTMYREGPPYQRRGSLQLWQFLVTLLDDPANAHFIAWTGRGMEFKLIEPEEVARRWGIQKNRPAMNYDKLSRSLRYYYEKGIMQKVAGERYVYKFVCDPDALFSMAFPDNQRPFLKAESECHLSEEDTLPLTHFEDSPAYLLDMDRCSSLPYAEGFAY
# Chain of HSF1 (Q00613 whole entry): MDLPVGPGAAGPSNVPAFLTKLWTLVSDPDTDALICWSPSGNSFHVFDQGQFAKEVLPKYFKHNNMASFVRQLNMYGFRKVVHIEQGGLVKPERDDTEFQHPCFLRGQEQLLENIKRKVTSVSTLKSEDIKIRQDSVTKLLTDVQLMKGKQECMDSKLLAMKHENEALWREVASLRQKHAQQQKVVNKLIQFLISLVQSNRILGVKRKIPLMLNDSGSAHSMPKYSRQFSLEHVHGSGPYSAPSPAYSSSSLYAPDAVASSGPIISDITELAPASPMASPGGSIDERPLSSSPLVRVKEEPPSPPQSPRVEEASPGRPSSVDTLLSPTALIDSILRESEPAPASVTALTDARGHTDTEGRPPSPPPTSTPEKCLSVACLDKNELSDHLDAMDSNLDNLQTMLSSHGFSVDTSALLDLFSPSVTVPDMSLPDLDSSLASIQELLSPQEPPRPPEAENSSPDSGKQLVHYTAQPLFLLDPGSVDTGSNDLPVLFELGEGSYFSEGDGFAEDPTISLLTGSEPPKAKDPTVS
# Chain of CRX (O43186 whole entry): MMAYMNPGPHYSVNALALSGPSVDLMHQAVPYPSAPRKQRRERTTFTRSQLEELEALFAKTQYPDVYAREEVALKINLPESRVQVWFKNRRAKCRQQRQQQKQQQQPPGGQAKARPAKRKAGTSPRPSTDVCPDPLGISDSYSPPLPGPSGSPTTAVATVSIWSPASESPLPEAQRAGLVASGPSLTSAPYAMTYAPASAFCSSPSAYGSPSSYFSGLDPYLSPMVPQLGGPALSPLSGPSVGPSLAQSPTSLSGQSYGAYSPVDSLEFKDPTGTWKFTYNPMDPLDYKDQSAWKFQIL
# Chain of SPIB (Q01892 whole entry): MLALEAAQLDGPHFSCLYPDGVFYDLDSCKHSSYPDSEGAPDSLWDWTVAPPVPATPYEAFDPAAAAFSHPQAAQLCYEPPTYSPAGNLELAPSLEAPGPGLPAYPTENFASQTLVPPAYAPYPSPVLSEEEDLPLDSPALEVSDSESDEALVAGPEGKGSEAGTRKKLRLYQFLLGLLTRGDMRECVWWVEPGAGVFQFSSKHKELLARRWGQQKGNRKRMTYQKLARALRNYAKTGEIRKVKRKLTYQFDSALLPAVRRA
# Chain of ETV1 (P50549 whole entry): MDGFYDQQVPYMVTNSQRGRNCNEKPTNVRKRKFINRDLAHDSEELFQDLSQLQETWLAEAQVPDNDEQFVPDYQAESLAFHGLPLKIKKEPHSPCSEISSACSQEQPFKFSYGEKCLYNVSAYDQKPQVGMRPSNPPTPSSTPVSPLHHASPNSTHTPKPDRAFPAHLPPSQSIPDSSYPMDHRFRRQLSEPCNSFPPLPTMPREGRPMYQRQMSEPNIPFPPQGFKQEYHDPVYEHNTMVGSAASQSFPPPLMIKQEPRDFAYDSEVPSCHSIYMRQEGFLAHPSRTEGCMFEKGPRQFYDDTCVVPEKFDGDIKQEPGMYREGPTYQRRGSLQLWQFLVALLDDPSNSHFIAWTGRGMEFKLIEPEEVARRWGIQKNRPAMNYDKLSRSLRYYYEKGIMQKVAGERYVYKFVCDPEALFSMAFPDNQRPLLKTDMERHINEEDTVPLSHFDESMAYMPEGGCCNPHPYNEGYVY
sequence,measurement,setting,value
ATACAC,binding signal,FLI1,"1.18 fold enrichment (6-mer frequency, TF over GST control)"
same,binding signal,ELK1,"1.19 fold enrichment (6-mer frequency, TF over GST control)"
same,binding signal,GABPA,"1.25 fold enrichment (6-mer frequency, TF over GST control)"
same,binding signal,ERG,"1.25 fold enrichment (6-mer frequency, TF over GST control)"
same,binding signal,ELF1,"1.19 fold enrichment (6-mer frequency, TF over GST control)"
same,binding signal,EHF,"1.22 fold enrichment (6-mer frequency, TF over GST control)"
same,binding signal,SPI1,"1.23 fold enrichment (6-mer frequency, TF over GST control)"
same,binding signal,SPIB,"1.23 fold enrichment (6-mer frequency, TF over GST control)"
same,binding signal,ELK3,"1.21 fold enrichment (6-mer frequency, TF over GST control)"
same,binding signal,FEV,"1.24 fold enrichment (6-mer frequency, TF over GST control)"
same,binding signal,ETV5,"1.22 fold enrichment (6-mer frequency, TF over GST control)"
same,binding signal,HSF1,"1.01 fold enrichment (6-mer frequency, TF over GST control)"
same,binding signal,SPIC,"1.22 fold enrichment (6-mer frequency, TF over GST control)"
same,binding signal,ELF4,"1.24 fold enrichment (6-mer frequency, TF over GST control)"
same,binding signal,ELK4,"1.25 fold enrichment (6-mer frequency, TF over GST control)"
same,binding signal,ETV2,"1.24 fold enrichment (6-mer frequency, TF over GST control)"
same,binding signal,ELF3,"1.16 fold enrichment (6-mer frequency, TF over GST control)"
same,binding signal,CRX,"1.04 fold enrichment (6-mer frequency, TF over GST control)"
same,binding signal,ETV1,"1.31 fold enrichment (6-mer frequency, TF over GST control)"
